Test results reported in PubChem BioAssay (EPA / NIEHS).
Active and inactive are the calls of the source. How the source made its calls: active means hit-call score of the fitted dose curve at least 0.9, where 1 is the maximum; inconclusive means response in the unintended direction; inactive means score below 0.9.

target: rat CYP2C11, Cyp2c11 (gene 29277) (UniProt P08683); test: NVS_ADME_rCYP2C11: NovaScreen (NVS) CYP450-related Enzyme Activity (ADME) Assay for rat CYP2C11 (AID 2283118)
Experimental: NVS_ADME_rCYP2C11 is a biochemical, single-readout assay that uses extracted gene-proteins in a cell-free assay. Measurements were taken 0.33 hour after chemical dosing in a 96-well plate.NVS_ADME_rCYP2C11 is one of one assay component(s) measured or calculated from the NVS_ADME_rCYP2C11 assay. It is designed to make measurements of enzyme activity, a form of enzyme reporter, as detected with fluorescence intensity signals by Fluorescence technology.Data from the assay component NVS_ADME_rCYP2C11 was analyzed into 1 assay endpoint. This assay endpoint, NVS_ADME_rCYP2C11, was analyzed in the positive analysis fitting direction relative to Acetonitrile as the negative control and baseline of activity. Using a type of enzyme reporter, loss-of-signal activity can be used to understand changes in the enzymatic activity as they relate to the gene Cyp2c11. Furthermore, this assay endpoint can be referred to as a primary readout, because this assay has produced multiple assay endpoints where this one serves a enzymatic activity function. To generalize the intended target to other relatable targets, this assay endpoint is annotated to the cyp intended target family, where the subfamily is xenobiotic metabolism.
Binding assays used specific radioligands (tritiated, iodinated) with non-radioactive competitive displacement ligands in agonist or antagonist protocols (as indicated) and various reference compounds and inhibitors to titrate specific binding to receptors and transporters. Most enzyme assays (CYPs, kinases, phosphatases, proteases, HDACs) used recombinant protein and specific substrates (fluorescence mostly, some colorimetric and radioactive) and inhibitors, followed by a biochemical separation of substrate and product. All assays for the biochemical HTS were initially run in duplicate at a single concentration (10 uM for CYP450 assays and 25 uM for all others). […] Each assay was run with positive and negative controls, and concurrent controls on every plate. The follow-up (secondary) screen tested active chemical-pairs in concentration series, as well as a few additional assays not tested in the primary screen, some selected negative inactives, and several cases re-run in the concentration series for confirmatory purposes.

Sequence of rat CYP2C11, Cyp2c11 (gene 29277) (P08683 whole entry, looked up): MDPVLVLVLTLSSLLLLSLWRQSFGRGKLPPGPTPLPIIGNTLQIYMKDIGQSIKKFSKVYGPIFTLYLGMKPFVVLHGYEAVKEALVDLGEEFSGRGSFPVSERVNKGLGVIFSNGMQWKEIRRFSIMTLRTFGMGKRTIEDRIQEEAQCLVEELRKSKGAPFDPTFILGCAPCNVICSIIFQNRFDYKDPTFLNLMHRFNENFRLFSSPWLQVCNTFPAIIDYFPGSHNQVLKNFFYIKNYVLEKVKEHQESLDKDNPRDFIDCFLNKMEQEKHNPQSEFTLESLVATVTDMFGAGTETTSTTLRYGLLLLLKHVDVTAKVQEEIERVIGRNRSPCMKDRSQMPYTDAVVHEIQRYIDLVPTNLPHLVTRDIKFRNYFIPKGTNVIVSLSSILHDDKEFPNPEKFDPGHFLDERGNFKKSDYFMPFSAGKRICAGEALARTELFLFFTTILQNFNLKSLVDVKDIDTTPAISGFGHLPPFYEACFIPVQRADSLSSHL

Structure (SMILES)	AC50	outcome
COP(=S)(OC)Oc1ccc([N+](=O)[O-])c(C)c1	0.392 µM (active)	
CCCCC(C#N)(Cn1cncn1)c1ccc(Cl)cc1 (configuration not stated)	2.39 µM (active)	
CO/N=C(/C1=NOCCO1)c1ccccc1Oc1ncnc(Oc2ccccc2Cl)c1F	0.779 µM (active)	
CC(C)N1C(=O)N(c2ccccc2)CSC1=NC(C)(C)C	3.97 µM (active)	
CCOc1cc(C(C)(C)C)ccc1C1COC(c2c(F)cccc2F)=N1 (configuration not stated)	10 µM (active)	
COP(=S)(OC)SCn1nnc2ccccc2c1=O	0.419 µM (active)	
CCNP(=S)(OC)O/C(C)=C/C(=O)OC(C)C (configuration not stated)	1.24 µM (active)	
CCCCC(O)(Cn1cncn1)c1ccc(Cl)cc1Cl (configuration not stated)	1.85 µM (active)	
COc1ccc(-c2ccccc2)cc1NNC(=O)OC(C)C		inactive
CC(C)(C)C(=O)C(Oc1ccc(Cl)cc1)n1cncn1 (configuration not stated)	4.29 µM (active)	
CCN(CC)C(=O)C(C)Oc1cccc2ccccc12 (configuration not stated)	0.951 µM (active)	
CC1(C)CCC(=Cc2ccc(Cl)cc2)C1(O)Cn1cncn1 (configuration not stated)	0.384 µM (active)	
